# From PubChem BioAssay (NCI)
# About 79,000 compounds went through this panel and 15% of them were active in at least one assay; those are over-represented in the sample as a whole. Active and inactive are the calls of the source. No stated cut-off is given here; in the data, active means growth inhibition above about 70%; inactive means the rest.
# Key:
# [1] = NCI Yeast Anticancer Drug Screen. Data for the rad50 strain (AID 155);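 further: 0% = growth of vehicle-only cultures of the same strain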; details: S. cerevisiae rad50 strain growth inhibition, hits give high values
# How it was run: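 Readout: growth inhibition relative to vehicle-treated cultures. Compound exposure was carried out in a genetically defined yeast strain deficient in DNA damage repair.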
# [2] = NCI Yeast Anticancer Drug Screen. Data for the mec2-1 strain (AID 157); details: S. cerevisiae mec2-1 strain, hits give high values
# How it was run: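 Strain: mec2-1 (DNA repair/cell cycle alteration). Compound exposure, then growth measured; inhibition expressed relative to vehicle.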
# [3] = NCI Yeast Anticancer Drug Screen. Data for the sgs1 mgt1 strain (AID 161);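 further: 0% = growth of cultures given vehicle only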; details: S. cerevisiae sgs1 mgt1 strain, hits give high values
# How it was run: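 Genetically altered yeast, compound exposure, growth inhibition relative to vehicle.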
# [4] = NCI Yeast Anticancer Drug Screen. Data for the cln2 rad14 strain (AID 165);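 further: 0% = growth equal to vehicle treated cultures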; details: S. cerevisiae cln2 rad14 strain, hits give high values
# How it was run: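 Compounds are applied to the cln2 rad14 yeast strain, and growth is then compared with that of vehicle-treated cultures to give inhibition.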
# [5] = NCI Yeast Anticancer Drug Screen. Data for the bub3 strain (AID 167); details: S. cerevisiae bub3 mutant strain, hits give high values
# How it was run: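 Readout: yeast growth inhibition, expressed relative to vehicle-only wells. The test organism is a mutant strain from a panel with lesions in DNA repair or checkpoint genes.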
# [6] = NCI Yeast Anticancer Drug Screen. Data for the mlh1 rad18 strain (AID 175); details: S. cerevisiae mlh1 rad18 strain growth inhibition, hits give high values
# How it was run: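 Read-out is yeast growth inhibition, calculated against vehicle-only controls. The compound was applied to a strain engineered with DNA damage repair alterations.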
# [7] = at 5.0 µM (retest, dose inferred, filed as 0.5)
# [8] = at 50.0 µM (retest, dose inferred, filed as 5.0)
Structure (SMILES),"growth inhibition [1, 7]","growth inhibition [1, 8]",growth inhibition ([1]; at 50.0 µM),"growth inhibition [2, 7]","growth inhibition [2, 8]",growth inhibition ([2]; at 50.0 µM),"growth inhibition [3, 7]","growth inhibition [3, 8]",growth inhibition ([3]; at 50.0 µM),"growth inhibition [4, 7]","growth inhibition [4, 8]",growth inhibition ([4]; at 50.0 µM),"growth inhibition [5, 7]","growth inhibition [5, 8]",growth inhibition ([5]; at 50.0 µM),"growth inhibition [6, 7]","growth inhibition [6, 8]",growth inhibition ([6]; at 50.0 µM)
CN(/N=C/c1ccc(Cl)cc1)P(=O)(N1CC1)N1CC1,24% (inactive),28% (inactive),-15.7% (inactive),14% (inactive),17% (inactive),-12.2% (inactive),18% (inactive),24% (inactive),-3.4% (inactive),31% (inactive),20% (inactive),11.7% (inactive),18% (inactive),18% (inactive),-0.25% (inactive),23% (inactive),28% (inactive),0.65% (inactive)
COP(=S)(OC)N(C)C(=O)Oc1cccc2ccccc12,0% (inactive),27% (inactive),48.5% (inactive),-21% (inactive),15% (inactive),39.2% (inactive),-20% (inactive),57% (inactive),60% (inactive),0% (inactive),10% (inactive),55.5% (inactive),9% (inactive),40% (inactive),61.4% (inactive),-14% (inactive),77% (active),80.8% (active)
Cl[C](Cl)(Cl)[Hg][c]1ccccc1,99% (active),99% (active),88% (active),100% (active),99% (active),93.8% (active),100% (active),99% (active),92.7% (active),99% (active),99% (active),91.7% (active),99% (active),99% (active),91.8% (active),99% (active),99% (active),91.5% (active)
Cc1ccccc1C(=O)CN,-3% (inactive),-2% (inactive),16.4% (inactive),0% (inactive),-3% (inactive),-6% (inactive),-1% (inactive),0% (inactive),-4.2% (inactive),-5% (inactive),-3% (inactive),81.3% (active),-2% (inactive),-9% (inactive),-13.1% (inactive),-1% (inactive),-3% (inactive),12.9% (inactive)
CC12CCC(O)CC1CCC1C2CCC2(C)C(C(=O)CC(O)C(F)(F)F)CCC12 (centres undefined),4% (inactive),62% (inactive),84.5% (active),8% (inactive),43% (inactive),65.8% (inactive),-9% (inactive),62% (inactive),67.5% (inactive),-7% (inactive),66% (inactive),71.2% (active),-15% (inactive),57% (inactive),84% (active),0% (inactive),63% (inactive),85.7% (active)
COc1ccc(OC)c(C=O)c1,1% (inactive),5% (inactive),24.9% (inactive),0% (inactive),7% (inactive),-12.2% (inactive),-2% (inactive),12% (inactive),-11.7% (inactive),2% (inactive),4% (inactive),-38.2% (inactive),2% (inactive),7% (inactive),-35% (inactive),-1% (inactive),14% (inactive),-8% (inactive)
CC(=O)O.[Au].c1ccc([PH+](c2ccccc2)c2ccccc2)cc1,99% (active),98% (active),98.2% (active),98% (active),98% (active),98.2% (active),99% (active),55% (inactive),98% (active),99% (active),96% (active),98% (active),100% (active),98% (active),98.2% (active),99% (active),97% (active),97.6% (active)
c1ccc2c(c1)c1cccc3c4c5ccccc5c5cccc(c2c13)c54,-1% (inactive),-1% (inactive),1.9% (inactive),-2% (inactive),0% (inactive),15.7% (inactive),-2% (inactive),-1% (inactive),11.4% (inactive),1% (inactive),-5% (inactive),78.1% (active),0% (inactive),1% (inactive),-1.25% (inactive),-3% (inactive),-2% (inactive),14.6% (inactive)
C[CH2][Sn]1([CH2]C)[c]2ccccc2Oc2cccc[c]21,99% (active),98% (active),99% (active),99% (active),99% (active),99.4% (active),99% (active),99% (active),99.3% (active),97% (active),98% (active),98.8% (active),99% (active),99% (active),99.2% (active),99% (active),99% (active),99% (active)
CC(Cc1ccccc1)[N+](=O)[O-] (centres undefined),8% (inactive),70% (active),79% (active),0% (inactive),6% (inactive),-12.9% (inactive),2% (inactive),7% (inactive),-8.2% (inactive),3% (inactive),-3% (inactive),-19.6% (inactive),7% (inactive),27% (inactive),-6.9% (inactive),-1% (inactive),10% (inactive),12.1% (inactive)
CC(=O)OCC1OC(OC(C)C)[CH]([Hg][S]Cc2ccccc2)C(OC(C)=O)C1OC(C)=O (centres undefined),99% (active),98% (active),54.8% (inactive),99% (active),99% (active),57.9% (inactive),94% (active),98% (active),44.6% (inactive),37% (inactive),98% (active),96.8% (active),99% (active),98% (active),98.2% (active),99% (active),97% (active),46.1% (inactive)
N#C[S-].[Nd+3].c1cnc2c(c1)ccc1cccnc12.c1cnc2c(c1)ccc1cccnc12.c1cnc2c(c1)ccc1cccnc12,91% (active),99% (active),93% (active),98% (active),100% (active),94.8% (active),98% (active),99% (active),94.2% (active),93% (active),98% (active),93.7% (active),98% (active),99% (active),93.2% (active),98% (active),99% (active),92.8% (active)
CN(C)c1ccc(C2N(Cc3ccc(N(CCCl)CCCl)cc3Cl)CCCN2Cc2ccc(N(CCCl)CCCl)cc2Cl)cc1,1% (inactive),97% (active),93.5% (active),-12% (inactive),98% (active),90.9% (active),1% (inactive),98% (active),99% (active),1% (inactive),97% (active),15.8% (inactive),-1% (inactive),97% (active),93.8% (active),6% (inactive),98% (active),95.2% (active)
CC1=CCC2(C)C3CCC4(C)C(O)CCC4C3CCC2(C)C1 (centres undefined),-17% (inactive),90% (active),70.8% (active),-17% (inactive),95% (active),11.9% (inactive),-6% (inactive),97% (active),63.8% (inactive),-6% (inactive),83% (active),9.1% (inactive),-25% (inactive),94% (active),39.5% (inactive),-10% (inactive),96% (active),58.6% (inactive)
O=[n+]1c2ccccc2n([O-])c2ccccc21.[Cl][Ni][Cl],96% (active),99% (active),90.8% (active),75% (active),100% (active),92.7% (active),89% (active),99% (active),92.3% (active),33% (inactive),98% (active),90.6% (active),68% (inactive),100% (active),89% (active),92% (active),96% (active),91.9% (active)
O=C(c1ccccc1)C1CCCN(CCc2ccccc2)C1 (centres undefined),54% (inactive),64% (inactive),57.3% (inactive),31% (inactive),70% (active),55.7% (inactive),54% (inactive),63% (inactive),73.3% (active),48% (inactive),62% (inactive),82% (active),43% (inactive),56% (inactive),84.2% (active),56% (inactive),67% (inactive),67.7% (inactive)
ClCCN(CCCl)c1ccc(C2N(Cc3ccc(N(CCCl)CCCl)cc3Cl)CCCN2Cc2ccc(N(CCCl)CCCl)cc2Cl)cc1,2% (inactive),99% (active),96.2% (active),-3% (inactive),99% (active),98.8% (active),-1% (inactive),99% (active),97.5% (active),-7% (inactive),99% (active),22.1% (inactive),1% (inactive),99% (active),37% (inactive),9% (inactive),99% (active),98.2% (active)
O=C1NC(=O)C(C(c2ccnc3ccccc23)C2C(=O)NC(=O)NC2=O)C(=O)N1,-6% (inactive),-6% (inactive),30.1% (inactive),0% (inactive),-6% (inactive),34% (inactive),-5% (inactive),-4% (inactive),55.9% (inactive),3% (inactive),-7% (inactive),62.6% (inactive),-6% (inactive),5% (inactive),42.6% (inactive),0% (inactive),-5% (inactive),35.8% (inactive)
